Data published in the supplement of paper PMC11732987, “Enantioselective OTUD7B fragment discovery through chemoproteomics screening and high-throughput optimisation” (Communications Chemistry, 2025).
Unmarked numbers belong to inactive results.

Target: T1, VCPIP1 (UniProt Q96JH7)
T1 sequence (whole entry): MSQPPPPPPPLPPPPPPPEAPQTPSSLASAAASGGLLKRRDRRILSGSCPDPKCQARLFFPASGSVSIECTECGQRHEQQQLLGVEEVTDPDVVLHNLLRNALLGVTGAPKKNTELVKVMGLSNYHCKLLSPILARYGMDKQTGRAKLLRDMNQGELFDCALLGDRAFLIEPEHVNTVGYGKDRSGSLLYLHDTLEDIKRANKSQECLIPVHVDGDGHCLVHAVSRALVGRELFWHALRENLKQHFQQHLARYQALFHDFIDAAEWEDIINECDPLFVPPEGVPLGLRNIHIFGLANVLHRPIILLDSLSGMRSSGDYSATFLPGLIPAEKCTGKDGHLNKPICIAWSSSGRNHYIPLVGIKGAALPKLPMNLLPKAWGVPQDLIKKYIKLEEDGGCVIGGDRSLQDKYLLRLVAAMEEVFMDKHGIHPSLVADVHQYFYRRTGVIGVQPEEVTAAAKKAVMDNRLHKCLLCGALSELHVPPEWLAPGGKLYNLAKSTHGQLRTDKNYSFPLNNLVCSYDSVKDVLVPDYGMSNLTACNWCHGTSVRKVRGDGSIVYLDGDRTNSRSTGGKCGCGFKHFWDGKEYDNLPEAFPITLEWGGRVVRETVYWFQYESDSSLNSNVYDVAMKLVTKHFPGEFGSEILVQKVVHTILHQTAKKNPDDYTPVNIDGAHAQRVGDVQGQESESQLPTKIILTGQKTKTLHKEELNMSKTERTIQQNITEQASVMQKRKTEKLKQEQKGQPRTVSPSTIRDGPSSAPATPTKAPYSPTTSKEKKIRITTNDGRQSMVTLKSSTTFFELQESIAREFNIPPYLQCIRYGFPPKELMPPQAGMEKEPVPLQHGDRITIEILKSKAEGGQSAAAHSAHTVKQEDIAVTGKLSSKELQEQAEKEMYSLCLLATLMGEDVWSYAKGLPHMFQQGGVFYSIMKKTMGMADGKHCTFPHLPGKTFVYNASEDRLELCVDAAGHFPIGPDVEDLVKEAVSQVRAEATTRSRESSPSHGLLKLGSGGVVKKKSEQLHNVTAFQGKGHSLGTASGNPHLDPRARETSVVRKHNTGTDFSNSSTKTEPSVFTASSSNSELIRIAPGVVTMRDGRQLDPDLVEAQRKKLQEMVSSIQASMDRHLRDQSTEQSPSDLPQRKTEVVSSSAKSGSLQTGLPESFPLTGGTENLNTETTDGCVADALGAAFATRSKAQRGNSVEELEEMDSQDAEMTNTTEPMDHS
Assay: log2 ratio of Biotin-Ahx-Ub-VS probe labelling (fragment/DMSO); higher = less target engagement (more negative = stronger competition), active = hit call of the paper (q ≤ 0.05, log2 ratio ≤ -1)
Conditions: compound concentration: 200 uM; treatment time: 3 h
Description: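 Competitive ABPP in HEK293T cell lysate. Lysates were treated with each chloroacetamide fragment at 200 µM for 3 h, then with Biotin-Ahx-Ub-VS (0.5 µM, 1 h), NeutrAvidin-enriched and analysed by diaPASEF LC-MS/MS. Protein LFQ was median-normalised; average log2 ratio is fragment/DMSO from an unpaired t-test (n=3 treated, n=44 DMSO). Hits: q ≤ 0.05, log2 ratio ≤ -1, unique peptides ≥ 2.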

SMILES | log2 ratio of Biotin-Ahx-Ub-VS probe labelling
O=C(CCl)N1CCC(c2noc3cc(F)ccc23)CC1 | -2.98 (active)
O=C(CCl)N1CCC(c2nc3ccccc3o2)CC1 | -2.76 (active)
C/C(=C\CNC(=O)CCl)c1cnn(C)c1.Cl | -1.53 (active)
N#Cc1cnn(-c2ccccc2)c1NC(=O)CCl | -2.18 (active)
O=C(CCl)Nc1ccccc1C(F)(F)F | -0.635
Cl.O=C(CCl)N[C@H]1C[C@@H](n2cccn2)C1 | -0.848
Cc1nc(CN2CCCN(C(=O)CCl)CC2)no1.Cl | -0.1
